Screening results: PubChem, National Center for Advancing Translational Sciences (NCATS)
D1 potentiator – enhances dopamine response at the human D1 receptor | hit rate 0.036% among 360,000 | P21728 | HEK293 TREx D1 cells, calcium flux, dopamine EC20 potentiation | potentiation, % at 10 µM | AID 504651; in the data active = potentiation above about 30%; note: 0% is about no effect
Target sequence (P21728 whole entry, looked up): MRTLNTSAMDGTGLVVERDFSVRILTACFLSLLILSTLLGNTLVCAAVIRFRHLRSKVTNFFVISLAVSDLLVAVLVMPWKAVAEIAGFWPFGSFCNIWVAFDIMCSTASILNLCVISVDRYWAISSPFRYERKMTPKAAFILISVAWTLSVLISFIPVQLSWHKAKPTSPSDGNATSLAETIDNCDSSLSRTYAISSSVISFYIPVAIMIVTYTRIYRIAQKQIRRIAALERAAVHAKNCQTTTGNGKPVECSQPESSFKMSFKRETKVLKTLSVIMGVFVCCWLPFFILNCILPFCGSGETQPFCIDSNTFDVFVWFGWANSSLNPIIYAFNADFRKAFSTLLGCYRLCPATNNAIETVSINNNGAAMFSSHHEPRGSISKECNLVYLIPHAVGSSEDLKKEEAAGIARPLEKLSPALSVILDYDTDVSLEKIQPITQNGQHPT
TRHR PAM – TRH receptor (human) allosteric enhancement. P34981. TRHR cells, fluo-8 calcium fluorescence, EC20 TRH enhancement. enhancement, % at 2 µM. hit rate 0.66% among 360,000. AID 493056; in the data active = enhancement above about 30%; note: 0% is about no effect
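Enhancer read-out: after compound pinning and an initial kinetic agonist-mode read, an EC20 of TRH (10 nM final) was injected and fluo-8 calcium signal (Ex 480/Em 530) followed at 1 s/cycle for 100 cycles in TRHR-expressing cells.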
TRHR agonist – TRH receptor (human) agonism; P34981; TRHR cells, calcium flux fluo-8, FDSS agonist mode; activation, % at 2 µM; hit rate 0.18% among 360,000; AID 493084; note: 0% is about no effect
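Agonist-mode FDSS calcium read (Ex 480/Em 530, 1 s cycles) in 1536-well TRHR cells with fluo-8 dye, after 10-cycle baseline and 23 nL compound addition; TRH at EC20 (10 nM final) added afterwards for the enhancer phase.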
D1 antagonist – blocks dopamine activation of the human D1 receptor; activity change, negative = inhibition, % at 10 µM; HEK293 TREx D1 cells, calcium flux, dopamine EC80; hits give low values; P21728; hit rate 3.2% among 360,000; AID 504652; in the data active = activity change below about -30%; note: % is set by controls: 0 for no effect and ±100 for the full control effect
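Cells carrying a force-coupled, tetracycline-inducible human D1 receptor report calcium flux. Each well gets a 10 s baseline, compound with 180 s monitoring, then an EC80 dopamine stimulus with a second 180 s kinetic read.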
D1 agonist – agonists of human D1 dopamine receptor; P21728; HEK293 T-REx D1 cells, calcium flux, agonist mode; activation, % at 2 µM; hit rate 1% among 360,000; AID 504660; note: 0% is about no effect
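Tetracycline-induced HEK293 TREx D1 cells, force-coupled to calcium signalling, were dye-loaded with a no-wash calcium kit. Compound was pin-added after a 10 s baseline. Fluorescence was read kinetically at 1 cycle/s for 180 s, with calcium rises flagged as agonism.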
Numbers without * were called inactive; . = no result given. Rows were chosen to be rich in hits. Some 4.6% of all compounds tested hit in one or more screens of this group. Cut-off read from the data, not from the text of the source, unless noted: active = activation above about 30%; inactive = the rest.

SMILES	D1 potentiator	TRHR PAM	TRHR agonist	D1 antagonist	D1 agonist
COc1ccc2c(c1OC)C(=O)N1c3ccccc3COC21 (stereo not given)	-4	25	0	-6	-1
S=C(NCCCN1CCOCC1)N1CCN(c2nc(-c3ccc(Cl)cc3)cs2)CC1	-2	-4	0	-55*	1
CCOC(=O)c1cnc2c(ccc3ccccc32)c1Cl	-2	-8	0	-53*	3
O=C(c1ccco1)N1CCc2[nH]nc(-c3ccc(Cl)cc3)c2C1	1	7	-1	-30*	3
CCN(CC)c1ccc(C=C(c2nnnn2-c2ccc(C)cc2)c2nnnn2-c2ccc(C)cc2)cc1	2	3	5	5	32*
COc1ccc(-c2cc(C(=O)NCCc3ccccc3)c3c(-c4ccccc4)[nH]nc3n2)cc1	-1	-1	0	-40*	3
N#C/C(=C\c1sc(N2CCOCC2)nc1-c1ccccc1)C(=O)Nc1cccc2ccccc12	2	3	11	-5	40*
CC(=O)N1CCN(S(=O)(=O)c2cccc(C(=O)Nc3cc(C(F)(F)F)ccc3N3CCOCC3)c2)CC1	-10	8	1	-31*	0
Cc1ccc(NC(=O)N2CCC(CN3CCCC3)CC2)c(C)c1	4	9	0	15	-1
N#C/C(=C/c1ccc(O)c(O)c1)C(=O)NCc1ccc(Cl)cc1	.	8	-2	-33*	79*
CC(=O)Nc1ccc(NC(=O)C2CC(=O)N(Cc3ccco3)C2)cc1 (stereo not given)	-5	-7	0	3	13
Cc1cc(C)cc(N2CC(c3nnc(NC(=O)c4ccco4)s3)CC2=O)c1 (stereo not given)	0	-2	-1	-1	-2
CCOC(=O)c1cc2c(ccn2C)n1CC(=O)N1CCN(c2ccc(F)cc2)CC1	6	1	0	13	0
COc1cccc(N2CCN(C(=O)C3CCN(S(=O)(=O)c4c(C)noc4C)CC3)CC2)c1	-2	0	-1	-8	4
CNC(=O)c1c[nH]c2ccc(S(=O)(=O)Nc3cccc(SC)c3)cc2c1=O	2	3	1	-86*	3
CC(C)c1ccc(NC(=O)C2CCC(CNS(=O)(=O)c3ccc4c(c3)CCCC(=O)N4)CC2)cc1 (stereo not given)	4	-2	0	6	4
COc1cccc(-n2c(-c3ccc(Cl)cc3)cc3c2CC(C)(C)CC3=O)c1	0	-9	0	2	3
O=C(CSc1nc2ccccc2c(=O)n1-c1ccc(F)cc1)Nc1ccc(Cl)c(S(=O)(=O)N2CCOCC2)c1	-4	3	2	-52*	6
CC(=O)Nc1ccc(S(=O)(=O)NC2(C(F)(F)F)C(=O)Nc3c2c(=O)[nH]c(=O)n3-c2ccc(C)cc2)cc1 (stereo not given)	-3	16	0	12	-1
O=C(NCC1CCN(Cc2cccc(Cl)c2)CC1)Nc1ccc(Cl)cc1	-19	10	2	-73*	31*
CCn1c(CNc2cccc(Cl)c2)nnc1SCC(=O)OC1CCCCC1	-4	6	-1	-43*	36*
COc1ccc(C(=O)C[n+]2ccc3c(c2)nc(-c2cc(OC)c(OC)cc2OC)n3C)cc1	-4	-8	0	-31*	1
Cc1cccc(Cn2cc3c(=O)n(CC(=O)Nc4c(C)cccc4C)nc-3c3cc(F)ccc32)c1	-1	-11	-1	0	1
Cc1cc(=O)[nH]c2nnc(SCC(=O)N3CC(C)OC(C)C3)n12 (stereo not given)	-4	-1	0	33	3
CCOc1ccc(S(=O)(=O)NCc2nc3cccnc3n2Cc2ccccc2OC)cc1	3	1	-1	7	4
CC(=O)Nc1ccc(NS(=O)(=O)c2c(C)nc3sccn3c2=O)cc1	-4	2	0	-4	1
Cc1c(CCC(=O)NCc2ccc(F)cc2)c(=O)oc2cc(O)ccc12	-2	7	-1	-7	1
Cc1c(NC(=O)Nc2cccs2)cccc1[N+](=O)[O-]	-12	3	1	-36*	18
O=C(NCCS(=O)(=O)N1CCCCCC1)c1ccc(F)cc1	-12	30*	0	-15	1
Cc1ccc(OCCSc2nc3ccccc3n2CC(=O)N2CCCCC2)c(C)c1	-3	-7	0	-44*	8
